In assay [1] the target is Aryl hydrocarbon receptor (Homo sapiens) (UniProt P35869). In words: ATG_Ahr_CIS: Attagene CIS-FACTORIAL HepG2 Assay for human Aryl Hydrocarbon Receptor (Ahr) (AID 2282930; active = hit-call score of the fitted dose curve at least 0.9, where 1 is the maximum; inactive = score below 0.9). The conditions noted are these: HepG2 AhR cis-factorial reporter transcription; actives raise or lower the signal. The method in brief:
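Following 24 h of chemical dosing, transfected HepG2 liver cells with cis-driven reporter units were lysed for RNA; reporter mRNA was quantified via RT-PCR and capillary electrophoresis, and responses fitted bidirectionally from DMSO.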

Assay [2] in a line: ATG_AP_1_CIS: Attagene CIS-FACTORIAL HepG2 Assay for human Activator Protein 1 (AP-1) (AID 2282931; active = hit-call score of the fitted dose curve at least 0.9, where 1 is the maximum; inactive = score below 0.9). Particulars: HepG2 Attagene cis-factorial AP-1 reporter mRNA; actives raise or lower the signal. In short, it runs like this: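 We transfected HepG2 cells transiently with a set of cis-regulated reporter transcription units, dosed them for 24 h, and quantified reporter mRNA via RT-PCR and capillary electrophoresis, scoring gain or loss of signal relative to DMSO.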

The nature of assay [3]: ATG_E_Box_CIS: Attagene CIS-FACTORIAL HepG2 Assay for human Enhancer Box (E-box) (AID 2282936; active = hit-call score of the fitted dose curve at least 0.9, where 1 is the maximum; inactive = score below 0.9). Particulars: HepG2 E-box cis-reporter transcription, actives raise or lower the signal. In short, it runs like this: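 Endogenous transcription factor activity was sensed in human HepG2 liver cells through transfected cis-promoter reporter units. After 24 h of dosing, total RNA was reverse-transcribed and reporter cDNA resolved by capillary electrophoresis.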

Assay [4] in a line: ATG_GRE_CIS: Attagene CIS-FACTORIAL HepG2 Assay for human Glucocorticoid Response Elements (GRE) (AID 2282947; active = hit-call score of the fitted dose curve at least 0.9, where 1 is the maximum; inactive = score below 0.9). Particulars: HepG2 GRE cis-reporter, Attagene multiplex mRNA; actives raise or lower the signal. In short, it runs like this:
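Cells (HepG2) bearing transfected cis-promoter reporter transcription units were treated with chemical for 24 hours. Reporter mRNA was measured via RT-PCR with capillary electrophoresis, and activity was fitted in both directions relative to DMSO.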

For assay [5], the target named is Hypoxia-inducible factor 1-alpha (Homo sapiens) (UniProt Q16665). In words: ATG_HIF1a_CIS: Attagene CIS-FACTORIAL HepG2 Assay for human Hypoxia Inducible Factor 1 (HIF1A) (AID 2282951; active = hit-call score of the fitted dose curve at least 0.9, where 1 is the maximum; inactive = score below 0.9). Particulars: HepG2 Attagene cis-factorial HIF1a reporter transcription; actives raise or lower the signal. In short, it runs like this:
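Cis-element reporter constructs were transiently transfected into HepG2 cells, which were treated for 24 h; reporter RNA was reverse-transcribed, amplified, labelled and resolved by capillary electrophoresis.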

Assay [6] can be described thus: ATG_PPRE_CIS: Attagene CIS-FACTORIAL HepG2 Assay for human Peroxisome Proliferator-activated Response Element (PPRE) (AID 2282958; active = hit-call score of the fitted dose curve at least 0.9, where 1 is the maximum; inactive = score below 0.9). Particulars: HepG2 PPRE cis-element reporter, Attagene transcription factor profiling; actives raise or lower the signal. In short, it runs like this: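 DMSO served as negative control and baseline for bidirectional curve fitting. Signal came from PPRE-regulated reporter mRNA in HepG2 cells, measured 24 h post-dosing by RT-PCR, 6-FAM primer extension and capillary electrophoresis.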

Assay [7] can be described thus: ATG_M_19_TRANS: Attagene TRANS-FACTORIAL HepG2 Assay for M19 Transcription Factor (Internal Marker) (AID 2282974). Particulars: HepG2 Attagene TRANS-FACTORIAL M19 internal marker reporter. In short, it runs like this:
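Multiplexed TRANS format: HepG2 liver cells bearing transient GAL4-UAS reporter units, chemical treatment 24 h, reporter transcripts quantified by RT-PCR plus capillary electrophoresis. DMSO defines baseline.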

Assay [8] in a line: ATG_M_06_TRANS: Attagene TRANS-FACTORIAL HepG2 Assay for M06 Transcription Factor (Internal Marker) (AID 2282983).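 Also: reporter transcript level by RT-PCR then capillary electrophoresis fluorescence.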 Particulars: HepG2 Attagene TRANS M06 internal marker reporter. In short, it runs like this: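 Background control endpoint: reporter mRNA from transiently transfected HepG2 after 24 h dosing, detected by RT-PCR with capillary electrophoresis fluorescence. Analysed for gain versus DMSO.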

Assay [9] can be described thus: ATG_M_32_TRANS: Attagene TRANS-FACTORIAL HepG2 Assay for M32 Transcription Factor (Internal Marker) (AID 2282984).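 Also: transcript level of a background control reporter unit measured by RT-PCR and capillary electrophoresis.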 The conditions noted are these: HepG2 Attagene TRANS M32 internal marker reporter. In short, it runs like this: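 After 24 h dosing of transfected HepG2 cells, total RNA was reverse-transcribed, reporter sequences PCR-amplified, 6-FAM labelled by primer extension and HpaI-digested before capillary electrophoresis. Signal increase over DMSO was fitted.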

Assay [10] deals with Peroxisome proliferator-activated receptor gamma (Homo sapiens) (UniProt P37231). In words: ATG_PPARg_TRANS: Attagene TRANS-FACTORIAL HepG2 Assay for human Peroxisome Proliferator-activated Receptor-gamma (PPARg) (AID 2283007). The method in brief: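 Chimeric NR-Gal4 transactivation is measured in transiently transfected HepG2 cells by reporter mRNA induction at 24 h. Detection uses RT-PCR with fluorescent labelling and capillary electrophoresis; DMSO defines baseline.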
Chain of Peroxisome proliferator-activated receptor gamma (Homo sapiens) (P37231 whole entry, looked up, the tested form may be a part): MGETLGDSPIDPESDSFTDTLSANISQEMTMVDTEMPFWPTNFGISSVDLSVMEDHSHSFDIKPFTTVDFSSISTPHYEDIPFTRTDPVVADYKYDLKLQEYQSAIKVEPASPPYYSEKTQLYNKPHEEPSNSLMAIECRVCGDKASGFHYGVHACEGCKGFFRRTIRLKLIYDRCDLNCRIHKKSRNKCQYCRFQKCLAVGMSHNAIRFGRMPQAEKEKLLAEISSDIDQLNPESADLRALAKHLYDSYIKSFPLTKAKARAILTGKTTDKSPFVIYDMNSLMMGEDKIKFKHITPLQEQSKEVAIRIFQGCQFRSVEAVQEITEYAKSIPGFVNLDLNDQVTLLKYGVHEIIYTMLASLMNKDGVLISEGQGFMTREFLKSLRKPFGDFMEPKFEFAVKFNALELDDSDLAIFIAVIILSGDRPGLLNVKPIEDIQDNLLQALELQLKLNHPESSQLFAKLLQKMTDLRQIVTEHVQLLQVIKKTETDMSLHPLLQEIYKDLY

The target in assay [11] is human Retinoid X Receptor beta (RXRb), RXRB (gene 6257) (UniProt P28702). In words: ATG_RXRb_TRANS: Attagene TRANS-FACTORIAL HepG2 Assay for human Retinoid X Receptor beta (RXRb) (AID 2283013). In short, it runs like this:
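Chimeric receptor-Gal4 activity was assessed in transiently transfected human HepG2 cells after 24 h exposure. Transcripts from GAL4-UAS reporters were quantified by fluorescent RT-PCR and capillary electrophoresis, with DMSO as negative control and baseline.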

Assay [12] is described as follows: ATG_M_61_CIS: Attagene CIS-FACTORIAL HepG2 Assay for M61 Transcription Factor (Internal Marker) (AID 2282937; active = hit-call score of the fitted dose curve at least 0.9, where 1 is the maximum; inactive = score below 0.9). Particulars: HepG2 Attagene CIS-FACTORIAL M61 internal marker reporter; actives raise or lower the signal. In short, it runs like this: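 Multiplexed reporter mRNA assay, HepG2 human hepatoma cells, 24 h treatment. Signal: FAM-labelled, HpaI-digested RT-PCR fragments by CE. Fit: bidirectional, baseline DMSO.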

Assay [13] can be described thus: ATG_PBREM_CIS: Attagene CIS-FACTORIAL HepG2 Assay for human Phenobarbital-responsive Enhancer Module (PBREM) (AID 2282955; active = hit-call score of the fitted dose curve at least 0.9, where 1 is the maximum; inactive = score below 0.9). The conditions noted are these: HepG2 PBREM cis-reporter, Attagene multiplexed transcription; actives raise or lower the signal. In short, it runs like this: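 Multiplexed cis-reporter readout in human hepatoma HepG2 cells; PBREM-regulated transcript quantified after 24 h exposure by fluorescent RT-PCR fragment analysis. Signal changes up or down fitted relative to DMSO.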

Assay [14] is described as follows: ATG_NFI_CIS: Attagene CIS-FACTORIAL HepG2 Assay for human Nuclear Factor I (NFI) (AID 2282989; active = hit-call score of the fitted dose curve at least 0.9, where 1 is the maximum; inactive = score below 0.9). Particulars: HepG2 cis-regulatory reporter, NFI response element transcription; actives raise or lower the signal. In short, it runs like this:
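Read-out: reporter mRNA via RT-PCR plus capillary electrophoresis with fluorescence detection. Transiently transfected HepG2 (endogenous TF activity on cis promoters), 24 h compound exposure; gain or loss of signal fitted against DMSO.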

The target of assay [15] is Retinoic acid receptor RXR-alpha (Homo sapiens) (UniProt P19793). In words: ATG_RXRa_TRANS: Attagene TRANS-FACTORIAL HepG2 Assay for human Retinoid X Receptor alpha (RXRa) (AID 2283012). The method in brief: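 Measures exogenous chimeric NR-GAL4 activity in transfected HepG2 liver cells after 24 h of dosing. Induced reporter mRNA was detected by RT-PCR with capillary electrophoresis, and gain of signal was analysed against DMSO.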
Chain of Retinoic acid receptor RXR-alpha (Homo sapiens) (P19793 whole entry, looked up, the tested form may be a part): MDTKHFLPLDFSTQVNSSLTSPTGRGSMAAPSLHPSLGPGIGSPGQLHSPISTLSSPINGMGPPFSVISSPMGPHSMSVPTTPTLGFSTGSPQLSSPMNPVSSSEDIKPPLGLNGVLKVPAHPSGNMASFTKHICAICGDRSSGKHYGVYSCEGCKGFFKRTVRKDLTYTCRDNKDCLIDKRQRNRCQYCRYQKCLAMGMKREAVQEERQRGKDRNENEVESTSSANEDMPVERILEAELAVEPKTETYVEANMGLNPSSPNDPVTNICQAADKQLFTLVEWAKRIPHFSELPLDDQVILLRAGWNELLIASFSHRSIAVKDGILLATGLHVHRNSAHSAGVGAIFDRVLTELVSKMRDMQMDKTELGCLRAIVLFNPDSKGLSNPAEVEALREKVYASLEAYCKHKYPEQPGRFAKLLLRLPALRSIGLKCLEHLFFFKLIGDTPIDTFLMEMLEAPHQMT

The target of assay [16] is Cellular tumor antigen p53 (Homo sapiens) (UniProt P04637). In words: TOX21_p53_BLA_p2_ratio: Tox21 HCT-116 p53 Agonism Beta-lactamase Assay, Ratio, Phase 2 (AID 2283592). In short, it runs like this: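 Plated HCT116 p53-bla cells (4000/well) received compound after 5 h, then 16 h at 37C/5% CO2. CCF4-AM added, 2 h RT. Ratio of 460 to 530 nm emission taken as the p53 reporter signal.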
Chain of Cellular tumor antigen p53 (Homo sapiens) (P04637 whole entry, looked up): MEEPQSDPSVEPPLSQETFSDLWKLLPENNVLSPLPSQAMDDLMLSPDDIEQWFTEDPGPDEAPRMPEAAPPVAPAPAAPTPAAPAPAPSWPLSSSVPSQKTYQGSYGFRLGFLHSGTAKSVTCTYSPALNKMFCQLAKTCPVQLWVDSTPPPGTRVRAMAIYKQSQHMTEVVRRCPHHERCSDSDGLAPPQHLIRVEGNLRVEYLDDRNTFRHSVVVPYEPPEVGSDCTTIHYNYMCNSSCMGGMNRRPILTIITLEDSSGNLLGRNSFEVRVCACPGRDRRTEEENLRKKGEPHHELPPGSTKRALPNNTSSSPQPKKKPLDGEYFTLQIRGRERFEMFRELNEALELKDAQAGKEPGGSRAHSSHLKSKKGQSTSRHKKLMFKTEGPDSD

A short description of assay [17]: TOX21_p53_BLA_p5_viability: Viability Assessment in the Tox21 HCT-116 p53 Agonism Beta-lactamase Assay, Phase 5 (AID 2283600). In short, it runs like this:
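Workflow: seed 4000 cells per well, wait 5 h, add compounds (DMSO, 217-fold dilution), incubate 16 h, load CCF4-AM 2 h, add CellTiter-Glo, read luminescence after 30 min.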

Assay [18] addresses Cellular tumor antigen p53 (Homo sapiens) (UniProt P04637). In words: TOX21_p53_BLA_p4_ratio: Tox21 HCT-116 p53 Agonism Beta-lactamase Assay, Ratio, Phase 4 (AID 2283601). In short, it runs like this:
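HCT116 cells carrying an inducible beta-lactamase reporter were plated at 4000 cells/well, rested 5 h, then exposed to compounds in DMSO (217-fold dilution) for 16 h at 37C. CCF4-AM substrate was loaded 2 h at room temperature; 460/530 nm emission ratio scored gain-of-signal versus DMSO.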

Assay [19] has the same target. In words: TOX21_p53_BLA_p5_ratio: Tox21 HCT-116 p53 Agonism Beta-lactamase Assay, Ratio, Phase 5 (AID 2283599). The method in brief:
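HCT-116 cells carrying a p53-inducible beta-lactamase reporter were seeded at 4000 cells/well and dosed after 5 h with compound in DMSO (217-fold dilution). After 16 h at 37C, CCF4-AM substrate was added for 2 h, and the 460/530 nm emission ratio was scored as gain-of-signal versus DMSO.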

The nature of assay [20]: ACEA_ER_AUC_viability: ACEA Biosciences xCELLigence Real-Time Cell Analysis on Estrogen Receptor Agonism for Viability (AID 2283782).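 Also: hit means loss of impedance signal meaning reduced cell growth or viability.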 The method in brief: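 Continuous-exposure impedance cell analysis uses T-47D cells in charcoal-stripped serum, eight 1:4 dilutions topping at 100 uM final, biological duplicate. Area under the growth curve at 80 h is fitted against DMSO baseline.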

Records with an inconclusive call do not appear. Where a structure was tested more than once in an assay, its records may differ in their call. The source made the active and inactive calls. The calls were made as follows, unless noted: active = hit-call score of the fitted dose curve at least 0.9, where 1 is the maximum; inconclusive = response in the unintended direction; inactive = score below 0.9.

Chain of Aryl hydrocarbon receptor (Homo sapiens) (P35869 whole entry, looked up): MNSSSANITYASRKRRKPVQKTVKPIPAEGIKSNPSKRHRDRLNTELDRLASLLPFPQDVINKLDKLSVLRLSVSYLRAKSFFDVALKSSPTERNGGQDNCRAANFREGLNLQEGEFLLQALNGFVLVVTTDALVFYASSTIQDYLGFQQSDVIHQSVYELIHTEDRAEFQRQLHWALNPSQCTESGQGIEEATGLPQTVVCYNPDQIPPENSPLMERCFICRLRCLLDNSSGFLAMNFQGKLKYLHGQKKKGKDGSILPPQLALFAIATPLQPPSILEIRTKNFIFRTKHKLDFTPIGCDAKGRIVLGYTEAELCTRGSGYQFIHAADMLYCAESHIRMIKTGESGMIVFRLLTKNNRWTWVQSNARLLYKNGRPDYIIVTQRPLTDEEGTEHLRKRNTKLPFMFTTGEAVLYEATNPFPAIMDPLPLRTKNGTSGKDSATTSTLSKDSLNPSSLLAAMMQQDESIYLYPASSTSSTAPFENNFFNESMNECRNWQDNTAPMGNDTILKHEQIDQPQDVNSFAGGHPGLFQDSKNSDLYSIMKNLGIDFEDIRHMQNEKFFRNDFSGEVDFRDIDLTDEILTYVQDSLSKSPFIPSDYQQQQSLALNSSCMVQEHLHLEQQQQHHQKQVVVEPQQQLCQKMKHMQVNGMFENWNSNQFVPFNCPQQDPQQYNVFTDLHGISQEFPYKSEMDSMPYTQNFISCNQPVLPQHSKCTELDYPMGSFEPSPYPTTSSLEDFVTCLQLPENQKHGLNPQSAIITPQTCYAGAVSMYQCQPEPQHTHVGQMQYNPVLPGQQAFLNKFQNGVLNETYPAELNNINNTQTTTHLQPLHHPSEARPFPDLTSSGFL
Chain of human Retinoid X Receptor beta (RXRb), RXRB (gene 6257) (P28702 whole entry, looked up, the tested form may be a part): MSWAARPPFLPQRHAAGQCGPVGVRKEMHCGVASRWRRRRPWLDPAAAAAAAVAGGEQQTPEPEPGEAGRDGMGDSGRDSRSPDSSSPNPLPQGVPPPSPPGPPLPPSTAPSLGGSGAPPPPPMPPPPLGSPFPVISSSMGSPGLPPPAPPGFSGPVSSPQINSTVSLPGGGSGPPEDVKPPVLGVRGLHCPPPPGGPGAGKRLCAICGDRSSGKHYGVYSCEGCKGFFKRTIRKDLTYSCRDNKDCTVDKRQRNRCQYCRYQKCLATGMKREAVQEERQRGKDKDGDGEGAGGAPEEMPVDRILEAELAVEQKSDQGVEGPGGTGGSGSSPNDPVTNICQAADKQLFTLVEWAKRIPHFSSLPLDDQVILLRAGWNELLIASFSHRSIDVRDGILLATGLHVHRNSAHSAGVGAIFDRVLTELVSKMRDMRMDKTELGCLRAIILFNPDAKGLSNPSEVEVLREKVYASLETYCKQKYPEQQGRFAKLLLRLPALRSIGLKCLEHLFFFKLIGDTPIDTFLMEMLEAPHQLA
Chain of Hypoxia-inducible factor 1-alpha (Homo sapiens) (Q16665 whole entry, looked up): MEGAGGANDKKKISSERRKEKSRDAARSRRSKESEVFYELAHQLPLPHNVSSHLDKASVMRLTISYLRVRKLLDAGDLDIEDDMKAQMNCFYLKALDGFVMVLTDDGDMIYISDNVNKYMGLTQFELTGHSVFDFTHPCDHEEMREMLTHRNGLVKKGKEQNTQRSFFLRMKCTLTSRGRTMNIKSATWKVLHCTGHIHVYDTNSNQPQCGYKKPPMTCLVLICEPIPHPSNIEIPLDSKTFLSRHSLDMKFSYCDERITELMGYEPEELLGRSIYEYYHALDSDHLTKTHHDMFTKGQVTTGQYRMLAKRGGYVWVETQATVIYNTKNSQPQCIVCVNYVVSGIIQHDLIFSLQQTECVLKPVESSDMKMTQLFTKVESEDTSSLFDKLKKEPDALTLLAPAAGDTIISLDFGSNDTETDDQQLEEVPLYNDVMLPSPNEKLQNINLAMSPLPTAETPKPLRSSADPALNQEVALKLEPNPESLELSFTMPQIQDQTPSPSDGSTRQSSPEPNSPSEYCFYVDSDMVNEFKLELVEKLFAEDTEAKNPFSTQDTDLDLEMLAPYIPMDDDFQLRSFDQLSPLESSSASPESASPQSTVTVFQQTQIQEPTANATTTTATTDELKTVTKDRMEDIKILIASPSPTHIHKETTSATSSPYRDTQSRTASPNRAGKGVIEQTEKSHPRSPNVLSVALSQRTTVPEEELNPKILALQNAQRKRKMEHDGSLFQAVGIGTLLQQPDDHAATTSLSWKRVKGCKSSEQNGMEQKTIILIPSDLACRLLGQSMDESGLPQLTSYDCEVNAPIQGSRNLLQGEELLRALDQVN

For the compound `CCC(C)c1cc(C(C)(C)C)cc(-n2nc3ccccc3n2)c1O` (stereo not drawn), the compound was classed as inactive in assay [1], in assay [2], in assay [3], in assay [4], in [5] and in assay [6]. Moreover, the compound was classed as inactive in [7], in assay [8], in assay [9] and in [10]. In assay [11], the AC50 is 8.72 µM (active).
Regarding `CCC(C)c1cc([N+](=O)[O-])cc([N+](=O)[O-])c1OC(=O)C=C(C)C` (stereo not drawn), the compound was called inactive in assay [1], in assay [12], in assay [4], in assay [5], in assay [13] and in assay [6]. The outcome in assay [8], in assay [9], in [15], in assay [11] and in assay [17] was inactive. For the same compound, the AC50 in [2] is 25.1 µM (active); in [14], 25.5 µM (active); in assay [10], 1.05 µM (active); in assay [16], 13.8 µM (active); in assay [18], 14.3 µM (active).
On to `CCC(Br)(CC)C(=O)NC(N)=O`, for which the result in [2], in [3], in [12], in assay [5], in assay [13] and in assay [6] was inactive. For the same compound, the compound was called inactive in [8], in [14], in [15], in assay [11], in assay [16] and in [19]. The result in assay [20] was inactive.
For `COc1cc(OC)nc(Oc2cccc(Oc3nc(OC)cc(OC)n3)c2C(=O)O)n1`, the AC50 in assay [1] was 57.5 µM (active). In addition, the result in [5], in [13], in assay [6], in assay [7], in [9] and in assay [14] was inactive. Moreover, the result in assay [10], in assay [11], in assay [16], in assay [19], in assay [17] and in assay [20] was inactive.
Turning to `CCCCCc1cc(O)cc(O)c1`, the result in assay [1], in [2], in assay [12], in assay [13], in assay [8] and in assay [9] was inactive. The compound was called inactive in assay [14], in [11], in [16], in assay [19] and in assay [18]. The results for the AC50 in [6], in assay [10] and in [16] were 19.8 µM (active), 10.5 µM (active) and 83.7 µM (active), respectively.
`CC(C)C#N`: the compound was called inactive in assay [1], in [3], in assay [4], in [5], in [13] and in assay [6]. In addition, the result in assay [7], in assay [9], in assay [14], in assay [10], in [15] and in [20] was inactive.
As for `N#Cc1cc(I)c(O)c(I)c1`, the AC50 in assay [2] is 100 µM (active); in assay [6] it was 29.1 µM (active); in assay [10], 10.7 µM (active); in assay [16], 9.91 µM (active); in assay [18] it was 13.9 µM (active). Besides, the outcome in [3], in assay [12], in assay [4], in [13], in assay [7] and in assay [9] was inactive. In addition, the compound was classed as inactive in [14], in [15] and in assay [17].
Consider `Nc1ccc(Cl)c(Cl)c1`, for which the compound was classed as inactive in assay [1], in assay [2], in assay [12], in assay [13], in assay [6] and in assay [8]. Moreover, the outcome in assay [9], in assay [14], in [10], in assay [15], in [11] and in assay [16] was inactive. Further, the result in assay [18] was inactive.
As to `O=[N+]([O-])O`, the compound was called inactive in [1], in assay [3], in assay [12], in assay [4], in [7] and in [8]. The compound was called inactive in assay [10], in [17] and in [20].
Consider `Nc1cc(Cl)cc(Cl)c1`, for which the compound was classed as inactive in [1], in [3], in assay [12], in assay [13], in assay [6] and in assay [7]. The compound was classed as inactive in assay [9], in [11], in [16], in [19], in assay [17] and in assay [18]. Also, the compound was classed as inactive in assay [20].

One may read the AC50 as the concentration giving half of the maximal activity seen.
